The nature of assay [1]: HepG2 liver cancer cell viability effects, profiling panel, resazurin fluorescence, 24 h, PK04 Diversity Set (AID 1172). Further: test concentration not given here. Conditions: higher = more signal.
Assay [2] in a line: basal S. cerevisiae growth modulation, no modifier, primary screen, OD600, strain BY4716, 24 h, basal condition (AID 1173). Conditions: OD600, 24 h, higher = more signal, called active from +8 up or from −8 down.
The nature of assay [3]: MM1S myeloma cell viability, profiling panel, resazurin fluorescence, basal, 24 h, PK04 Diversity Set (AID 1174).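 Further: MM1S multiple myeloma cell line; test concentration not given here.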 The settings on record: higher = more signal, called active from +8 up or from −8 down.
Assay [4] addresses Dihydroorotate dehydrogenase (quinone), mitochondrial (Plasmodium falciparum (isolate 3D7)) (UniProt Q08210). Kind of assay: PfDHODH enzyme inhibitors, primary screen, biochemical, C-terminal His tag, absorbance 600 nm (AID 1175).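 Further: recombinant parasite enzyme with a five histidine tag at its C terminus; test concentration not given here.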 The settings on record: DCIP absorbance 600 nm, higher = more signal, called active from +8 up or from −8 down.
The nature of assay [5]: P. aeruginosa biofilm formation inhibitors, primary screen, strain PAO1, LB-PBS medium, absorbance 600 nm (AID 1176). Further: test concentration not given here. The settings on record: P. aeruginosa PAO1 growth/biofilm, A600, 12 h; higher = more signal.
Assay [6] is described as follows: S. cerevisiae RM11-1a growth modifiers, primary screen, strain RM11-1a, OD600, basal, 24 h (AID 1177).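 Further: cultures grown under basal conditions with no added stressor; test concentration not given here.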 The settings on record: OD600, 24 h, higher = more signal, called active from +8 up or from −8 down.
Assay [7] is described as follows: E. coli acrAB mutant growth effects, primary screen, E. coli filamentation inducers, strain DRC39, OD650, 24 h (AID 1178).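 Further: growth measured as culture turbidity by optical density at 650 nm; test concentration not given here.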 The settings on record: higher = more signal, called active from +8 up or from −8 down.
Assay [8] can be described thus: E. coli acrAB mutant growth effects, primary screen, E. coli filamentation inducers, strain DRC39, OD650, 48 h (AID 1179).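 Further: screen aims at cell division blockers that make cells filament.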 Conditions: E. coli DRC39 delta-acrAB growth, higher = more signal, called active from +8 up or from −8 down.
Assay [9] is described as follows: RPMI8226 myeloma cell viability, profiling panel, resazurin fluorescence, basal, 24 h, PK04 Diversity Set (AID 1180).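 Further: RPMI8826 multiple myeloma cell line at 5000 cells per well; test concentration not given here.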 The settings on record: higher = more signal.
The target of assay [10] is E3 ubiquitin-protein ligase XIAP (Homo sapiens) (UniProt P98170). Kind of assay: XIAP binders, primary screen, biophysical, small-molecule microarray, fluorescence 635 nm (AID 1181).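 Further: score merges 667 nm emission and signal to noise over triplicate slides.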 The settings on record: small-molecule microarray binding, higher = more signal.
E3 ubiquitin-protein ligase XIAP (Homo sapiens), sequence (P98170 whole entry, looked up): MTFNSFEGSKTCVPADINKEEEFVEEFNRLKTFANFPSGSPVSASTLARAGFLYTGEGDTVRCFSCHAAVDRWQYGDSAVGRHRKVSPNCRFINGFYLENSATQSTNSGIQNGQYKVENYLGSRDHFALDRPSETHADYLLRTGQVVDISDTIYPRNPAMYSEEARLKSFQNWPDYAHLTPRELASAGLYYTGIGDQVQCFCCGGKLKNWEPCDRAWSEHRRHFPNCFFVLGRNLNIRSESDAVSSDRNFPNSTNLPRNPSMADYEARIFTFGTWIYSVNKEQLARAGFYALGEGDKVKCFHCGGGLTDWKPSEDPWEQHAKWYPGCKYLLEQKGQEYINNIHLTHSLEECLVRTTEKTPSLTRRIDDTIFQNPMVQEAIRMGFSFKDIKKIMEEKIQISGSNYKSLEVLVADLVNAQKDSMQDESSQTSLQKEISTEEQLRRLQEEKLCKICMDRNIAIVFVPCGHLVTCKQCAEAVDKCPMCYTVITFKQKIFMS

Activity calls are given as the source filed them. Unless noted, how the calls were made is not given here.

Dihydroorotate dehydrogenase (quinone), mitochondrial (Plasmodium falciparum (isolate 3D7)), sequence (Q08210 whole entry, looked up): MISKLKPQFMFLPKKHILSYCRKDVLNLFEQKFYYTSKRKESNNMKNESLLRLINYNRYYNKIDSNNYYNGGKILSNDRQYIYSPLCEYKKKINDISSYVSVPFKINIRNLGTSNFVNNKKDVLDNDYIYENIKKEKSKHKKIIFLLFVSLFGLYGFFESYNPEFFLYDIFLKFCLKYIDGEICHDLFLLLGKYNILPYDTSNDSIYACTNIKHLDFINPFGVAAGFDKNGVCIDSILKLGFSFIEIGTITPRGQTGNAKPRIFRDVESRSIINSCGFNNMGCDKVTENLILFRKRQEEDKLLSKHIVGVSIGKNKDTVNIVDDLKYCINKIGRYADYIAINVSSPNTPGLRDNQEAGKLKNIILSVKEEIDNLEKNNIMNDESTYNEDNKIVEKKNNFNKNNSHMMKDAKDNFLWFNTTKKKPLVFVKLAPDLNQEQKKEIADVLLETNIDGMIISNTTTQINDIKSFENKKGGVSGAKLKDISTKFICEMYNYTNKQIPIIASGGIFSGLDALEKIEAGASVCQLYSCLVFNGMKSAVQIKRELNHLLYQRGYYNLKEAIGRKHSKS

Take `CC(C)(C)N1C(=O)[C@H]2[C@H]3[C@H](O)[C@H](O)CC(=NOC[C@@H](O)COCc4ccco4)[C@@H]3CC[C@H]2C1=O`: the z-score was -0.28 in assay [1]; 0.382 (inactive) in [2]; 0.0017 (inactive) in assay [3]; 0.213 (inactive) in assay [5]; -0.0396 (inactive) in [6]; -0.323 (inactive) in assay [7]. Also, the z-score in assay [8] is -0.253 (inactive); in assay [9], 0.589. The values for the composite z-score in assay [4] and in assay [10] were -0.0796 (inactive) and -0.173, respectively.

Regarding `CCN1C(=O)[C@H]2[C@H]3[C@H](O)[C@H](O)CC(=NOCC=C(C)CCC=C(C)C)[C@@H]3CC[C@H]2C1=O`, the z-score in [1] was -0.623; in assay [2], -6.59 (inactive); in [3] it was -0.719 (inactive); in [5], -0.446 (inactive); in [6], -0.29 (inactive); in assay [7], 0.42 (inactive). For the same compound, the z-score in [8] is -0.731 (inactive); in assay [9], -0.517. Also, the composite z-score in assay [4] is -1.16 (inactive); in assay [10], 0.155.

Turning to `COC(=O)[C@@H]1CC[C@H](C)[C@@H](c2ccc(Br)cc2)N1C[C@H](O)CN=[N+]=[N-]`, the z-score in assay [1] is -0.413; in assay [2], -6.28 (inactive); in assay [3], -0.666 (inactive); in [5] it was 1.09 (inactive); in assay [6] it was 0.347 (inactive); in [7] it was -0.78 (inactive). Moreover, the values for the z-score in assay [8] and in assay [9] were -1.18 (inactive) and 0.385, respectively. The composite z-score in [4] is 0.294 (inactive); in [10], -0.122.

As to `CC[C@@H](c1ccccc1)n1c(=O)n2n(c1=O)[C@H]1[C@H](O)[C@@H]3O[C@@H]3C(=NOCc3ccccc3)[C@H]1CC2`, the z-score in [1] is -1.67; in [2], -1.04 (inactive); in [3] it was -2.51 (inactive); in assay [5], -0.0819 (inactive); in assay [6], -0.15 (inactive); in assay [7] it was -0.527 (inactive). Also, the z-score was -0.95 (inactive) in [8] and -2.34 in [9]. Also, the composite z-score in [4] was 0.149 (inactive); in assay [10], -0.0062.

As to `COc1ccc(OC[C@@H](CO)OC)cc1`, the z-score was -0.279 in [1]; 0.0175 (inactive) in assay [2]; -0.143 (inactive) in assay [3]; -0.364 (inactive) in assay [5]; -0.334 (inactive) in assay [6]; 0.293 (inactive) in [7]. The z-score in [8] is 0.178 (inactive); in assay [9], 0.421. Besides, the figures for the composite z-score in [4] and in [10] were -0.591 (inactive) and -0.0344, respectively.

Consider `CC(C)[C@@H](OCc1ccccc1)[C@H](C)C=NO[C@H](C)c1cn([C@@H]2COC[C@H]2O)nn1`, for which the z-score is -0.507 in assay [1]; -1.28 (inactive) in assay [2]; -0.648 (inactive) in [3]; -0.0296 (inactive) in assay [5]; -0.0941 (inactive) in assay [6]; 0.462 (inactive) in [7]. Also, the figures for the z-score in [8] and in assay [9] were 0.178 (inactive) and -0.64, respectively. In addition, the values for the composite z-score in assay [4] and in assay [10] were -0.498 (inactive) and -0.173, respectively.

Regarding `COC(=O)CC=C[C@@H](C)[C@@H](C=NOC[C@@H](O)[C@H]1O[C@@H]2OC(C)(C)O[C@@H]2[C@H]1O)OC`, the z-score is -0.904 in assay [1]; -0.385 (inactive) in assay [2]; -0.311 (inactive) in [3]; -0.525 (inactive) in assay [5]; 0.442 (inactive) in assay [6]; 0.404 (inactive) in assay [7]. Further, the figures for the z-score in assay [8] and in assay [9] were 0.493 (inactive) and -1.51, respectively. For the same compound, the results for the composite z-score in assay [4] and in assay [10] were 0.757 (inactive) and -0.158, respectively.

For the compound `CC(C)=CCCC(C)=CCON=C1[C@H]2CCn3c(=O)n(-c4ccccc4)c(=O)n3[C@H]2[C@H](O)[C@@H]2O[C@H]12`, the z-score in assay [1] is -0.792; in assay [2], -3.89 (inactive); in assay [3], -2.7 (inactive); in [5], 0.717 (inactive); in [6], -0.0881 (inactive); in [7], -0.611 (inactive). Moreover, the z-score in assay [8] is 0.092 (inactive); in assay [9], -2.03. Further, the figures for the composite z-score in assay [4] and in assay [10] were -0.197 (inactive) and 0.293, respectively.

Consider `COc1ccc(COC(=O)NN=C2C[C@@H](O)[C@@H](O)[C@@H]3[C@@H]4C(=O)N(c5cccc(Oc6ccccc6)c5)C(=O)[C@@H]4CC[C@H]23)cc1`, for which the z-score is 0.609 in assay [1]; -1.08 (inactive) in assay [2]; -0.341 (inactive) in assay [3]; -0.872 (inactive) in assay [5]; -1.02 (inactive) in [6]; 0.829 (inactive) in [7]. Moreover, the z-score in assay [8] was 0.751 (inactive); in assay [9] it was 0.487. The composite z-score in [4] is -2.56 (inactive); in assay [10] it was 0.274.

As to `CCN1C(=O)[C@H]2[C@H]3[C@H](O)[C@H](O)CC(=NO[C@H](C)c4cn([C@@H]5COC[C@H]5O)nn4)[C@@H]3CC[C@H]2C1=O`, the z-score in assay [1] was -1.28; in assay [2] it was 1.15 (inactive); in assay [3], -0.917 (inactive); in assay [5] it was 1.46 (inactive); in assay [6] it was 0.539 (inactive); in assay [7], 0.319 (inactive). Moreover, the z-score in [8] is -0.787 (inactive); in [9] it was -0.767. The composite z-score is 0.871 (inactive) in assay [4] and -0.124 in assay [10].

As for `COc1ccc(COC(=O)NN=C2C[C@@H](O)[C@@H](O)[C@@H]3[C@@H]4C(=O)N(C5CCCCC5)C(=O)[C@@H]4CC[C@@H]23)cc1`, the z-score in assay [1] was -0.578; in assay [2] it was -1.29 (inactive); in assay [3], -0.489 (inactive); in [5], -0.118 (inactive); in [6], -0.286 (inactive); in assay [7], -0.697 (inactive). The z-score in assay [8] is -0.437 (inactive); in assay [9] it was -0.481. For the same compound, the composite z-score is -1.39 (inactive) in assay [4] and 0.0225 in assay [10].

In the case of `CCOC(=O)[C@H](CC(C)C)NC(=O)CCC1CC(OC(=O)NCCc2ccc(F)cc2)CC2(CCCC(COC(=O)NCCCN3CCCC3=O)O2)O1` (stereo not given in full), the z-score in assay [1] was 0.653; in assay [2] it was -0.796 (inactive); in assay [3] it was 0.469 (inactive); in assay [5] it was 0.909 (inactive); in assay [6] it was -0.129 (inactive); in [7], 0.698 (inactive). Besides, the figures for the z-score in [8] and in assay [9] were -0.405 (inactive) and 1.32, respectively. The composite z-score in [4] is 0.0102 (inactive); in [10] it was -0.179.

In the case of `CCOC(=O)[C@H](CC(C)C)NC(=O)CCC1CC(OC(=O)NCc2ccc3c(c2)OCO3)CC2(CCCC(COC(=O)NCCc3ccccc3OC)O2)O1` (stereo not given in full), the z-score in [1] is 0.686; in assay [2], 0.594 (inactive); in assay [3], -0.0143 (inactive); in assay [5] it was 0.614 (inactive); in assay [6], -0.173 (inactive); in assay [7] it was -0.163 (inactive). For the same compound, the z-score is -1.02 (inactive) in assay [8] and 0.512 in assay [9]. Moreover, the composite z-score is -0.445 (inactive) in assay [4] and -0.102 in assay [10].

(Values after PubChem BioAssay.)
